# In all, about 75,000 compounds went through this assay and about 35 (0.05%) were called active. The list comes from a sample in which actives are over-represented; it also holds similar structures and randomly drawn compounds. Unmarked numbers belong to inactive results. Calls come from the whole dose curve; as a rule, active = well fitted inhibition curve with a large enough effect; inconclusive = small, poorly fitted or top-dose-only effect; inactive = no such curve, though single readings can be large or run the other way.
# Target: Breast cancer type 1 susceptibility protein (Homo sapiens) (UniProt P38398)
# Assay: qHTS Assay for Inhibitors of BRCT-Phosphoprotein Interaction (Green Fluorophore);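 for activity change, negative = inhibition: plate controls were peptide without protein for full effect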
# Conditions: BRCA1 BRCT-phosphopeptide binding, green fluorescence polarization; series mostly up to 76.9 µM; activity change, negative = inhibition: at the top concentration
# Protocol: NIH Molecular Libraries Screening Centers Network [MLSCN]
# NIH Chemical Genomics Center [NCGC]
# PI Name: Natarajan, Amarnath; University of Texas
# A complex of BRCT (C-terminal portion of BRCA1, MW ~35 kDa, His-tagged) and fluorescently labeled pBACH1 phosphorylated 10 aa peptide fragment of BACH1, a helicase implicated in DNA repair, is incubated with library members. Inhibitors of BRCT-pBACH1 binding are detected by a decrease in the fluorescence polarization (FP) of the fluorophore. In order to minimize the effect of fluorescence artifacts and to increase the overall robustness of the screen, the compound library members were incubated in separate reactions with fluorescein labeled probe-protein complexes. Protein and labeled probes were supplied by Dr. Amarnath Natarajan, Department of Pharmacology and Toxicology, University of Texas Medical Branch Galveston, TX.
# Assay Buffer: 16mM Na2HPO4, 4 mM NaH2PO4, 150 mM NaCl, 1 mM EDTA, 1 mM DTT, 0.02% NaN3, and 0.01% Tween 20 at pH 7.3.
# 100 nM labeled decapeptide/250 nM protein in columns 1, 2, 5 - 48. Titration of unlabeled decapeptide control (from 10 mM, then 1:2 dilution in duplicate) pin-transferred to column 2, rows 1 to 16. Column 1 is neutral.
# Three uL of reagents were dispensed to 1536-well Greiner black solid-bottom plates. Compounds and controls (23 nL) were transferred
# via Kalypsys PinTool. The plates were incubated for 12 min at room temperature, and then read on ViewLux (Perkin-Elmer) High throughput CCD imager using FITC for the fluorescein-labeled decapeptide probe polarization filter sets. During dispense, reagent bottles were kept submerged into 4 deg C water bath and all liquid lines were covered with aluminum foil to minimize probe and protein degradation. All screening operations were performed on a Kalypsys robotic system (Kalypsys, Inc., San Diego, CA) containing one RX-130 and two RX-90 anthropomorphic robotic arms. The timing and order of assay plates passing through the screening system were adjusted such that each compound library plate was assayed against the fluorescein- and rhodamine-labeled assay systems at immediately adjacent time points.
# Potency is the fitted concentration of half-maximal effect.
# Chain of Breast cancer type 1 susceptibility protein (Homo sapiens) (P38398 whole entry, looked up): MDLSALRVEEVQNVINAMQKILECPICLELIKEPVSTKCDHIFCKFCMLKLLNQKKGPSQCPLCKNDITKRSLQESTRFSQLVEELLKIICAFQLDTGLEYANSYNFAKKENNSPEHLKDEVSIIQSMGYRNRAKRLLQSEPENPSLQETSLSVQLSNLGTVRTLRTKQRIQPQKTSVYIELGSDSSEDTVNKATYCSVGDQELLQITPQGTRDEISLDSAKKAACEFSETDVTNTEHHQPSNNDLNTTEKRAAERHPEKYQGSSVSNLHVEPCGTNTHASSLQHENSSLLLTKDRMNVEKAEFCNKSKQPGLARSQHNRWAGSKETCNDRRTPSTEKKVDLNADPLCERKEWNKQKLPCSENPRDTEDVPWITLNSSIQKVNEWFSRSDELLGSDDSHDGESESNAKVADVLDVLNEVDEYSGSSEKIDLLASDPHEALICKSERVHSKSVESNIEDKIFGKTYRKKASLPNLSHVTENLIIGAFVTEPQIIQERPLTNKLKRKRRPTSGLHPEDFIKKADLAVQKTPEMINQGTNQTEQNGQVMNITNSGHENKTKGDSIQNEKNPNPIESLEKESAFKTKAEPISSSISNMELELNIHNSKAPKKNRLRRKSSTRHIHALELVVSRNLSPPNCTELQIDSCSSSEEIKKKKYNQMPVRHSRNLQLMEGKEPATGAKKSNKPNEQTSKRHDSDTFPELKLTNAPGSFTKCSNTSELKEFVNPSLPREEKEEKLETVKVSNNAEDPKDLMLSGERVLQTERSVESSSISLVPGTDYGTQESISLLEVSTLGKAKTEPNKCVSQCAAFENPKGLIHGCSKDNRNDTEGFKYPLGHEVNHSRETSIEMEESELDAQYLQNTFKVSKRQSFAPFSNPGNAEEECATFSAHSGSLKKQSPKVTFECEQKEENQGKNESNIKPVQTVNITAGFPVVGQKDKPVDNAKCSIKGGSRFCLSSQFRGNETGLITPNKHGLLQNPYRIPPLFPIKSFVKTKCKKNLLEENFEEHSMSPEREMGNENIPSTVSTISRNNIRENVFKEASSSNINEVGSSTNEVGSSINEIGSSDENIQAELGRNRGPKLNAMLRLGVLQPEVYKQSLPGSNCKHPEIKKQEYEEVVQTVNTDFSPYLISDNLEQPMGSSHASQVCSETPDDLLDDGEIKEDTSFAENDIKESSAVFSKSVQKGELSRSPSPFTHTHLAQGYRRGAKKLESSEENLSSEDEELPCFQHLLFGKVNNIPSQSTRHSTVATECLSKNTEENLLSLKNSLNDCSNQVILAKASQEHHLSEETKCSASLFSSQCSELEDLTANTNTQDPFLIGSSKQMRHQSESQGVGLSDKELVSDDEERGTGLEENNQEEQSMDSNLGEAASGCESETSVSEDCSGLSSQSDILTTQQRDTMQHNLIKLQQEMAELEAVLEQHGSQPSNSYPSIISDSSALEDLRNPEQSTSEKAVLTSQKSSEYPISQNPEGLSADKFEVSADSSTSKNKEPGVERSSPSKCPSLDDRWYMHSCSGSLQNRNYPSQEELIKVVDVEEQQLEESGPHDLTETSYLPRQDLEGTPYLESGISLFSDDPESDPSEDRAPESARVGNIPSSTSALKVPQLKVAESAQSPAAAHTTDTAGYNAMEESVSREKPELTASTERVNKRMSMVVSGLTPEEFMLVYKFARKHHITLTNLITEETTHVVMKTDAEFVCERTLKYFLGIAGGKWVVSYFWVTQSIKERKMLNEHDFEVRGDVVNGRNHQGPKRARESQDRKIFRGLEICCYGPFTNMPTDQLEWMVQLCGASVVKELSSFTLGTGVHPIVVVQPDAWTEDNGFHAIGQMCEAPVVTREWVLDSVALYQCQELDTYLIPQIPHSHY
SMILES,"activity change, negative = inhibition",Potency
Cc1cc(C)c(C#N)c(SCS(=O)c2ccc(C(C)(C)C)cc2)n1 (stereo not drawn),inactive,
CCCCCOC(=O)NCCOC(=O)Nc1ccc(C(=O)OCC)cc1,-3.13%,
O=S(=O)(NCc1cccnc1)c1ccc(Br)s1,-1.17%,
CCCOc1cccc(C(=O)Nc2nnn(CCC)n2)c1,-2.09%,
Cc1cc(NC(=O)COC(=O)c2ccc(F)c(S(=O)(=O)N3CCOCC3)c2)no1,-1.52%,
c1csc(-c2cn3c(n2)SCC3)c1,2.19%,
COc1ccc(-c2oc3cc(OC)ccc3c2C(=O)c2ccc(C#N)cc2)cc1,0.239%,
Cc1ccc(NC(=O)CN2CCC3(O)CCCCC3C2c2ccc3c(c2)OCO3)c(C)c1 (stereo not drawn),-4.21%,
CCOC(=O)C1=C(CNC2CCCCC2)NC(=O)NC1c1cc(C)ccc1C (stereo not drawn),0.587%,
CCCOC(=O)Cc1c(O)c2ccccc2[nH]c1=O,-0.683%,
CCOC(=O)C1C(=O)OC2(CCCC2)C1C(=O)OCC (stereo not drawn),-2.01%,
CCc1c(O)nc(SCC(=O)N2CCCCC2)n(-c2ccccc2C)c1=O,-0.89%,
Cc1nnc(NC2=NCCCCC2)o1,-1.75%,
C=CCn1c(COc2ccccc2C)nnc1SCC(=O)O,-0.75%,
CCC1=C(OC(=O)N(CC)CC)N2C(=O)OC(=NCC3CC3)[C@]2(C)[C@H]2C1=CC[C@H]1C(=O)N(CC(=O)OC)C(=O)[C@H]12,-1.73%,
C/C(=C\C(=O)c1ccccc1)Nc1cccc(O)c1,0.601%,
CC(=O)c1ccc(-n2nnnc2SCC(=O)N2CCN(C(=O)c3ccco3)CC2)cc1,0.328%,
CC1(C)OC2CC(=O)OC[C@@]23C1CC(=O)[C@]1(C)C3CC[C@@]2(C)C(c3ccoc3)OC(=O)C3O[C@@]321 (stereo partly drawn),-3.56%,
O=C(CCC(=O)N1CCN(S(=O)(=O)c2ccccc2)CC1)NC1CCCc2ccccc21 (stereo not drawn),-0.237%,
Cc1cc2nc3c(=O)[nH]c(=O)nc-3n(C[C@H](O)[C@H](O)[C@H](O)CO)c2cc1C,,7.94 µM (active)
CCOC(=O)/C=c1\s/c(=C\c2ccccc2OC)c(=O)n1CC(=O)N1CCOCC1,-0.845%,
CCOc1ccc2[nH]c(=O)c(CN(Cc3nnnn3CCc3ccccc3)CC3CCCO3)cc2c1 (stereo not drawn),2.17%,
CCOc1cc(S(=O)(=O)NCc2ccc3c(c2)OCO3)ccc1F,0.095%,
CCC1=C(OC(=O)N(CC)CC)N2C(=O)OC(=NCCc3c[nH]c4ccccc34)[C@]2(C)[C@H]2C1=CC[C@H]1C(=O)N(CC)C(=O)[C@H]12,-2.62%,
N#Cc1c(NC(=O)CSc2nc3ccccc3c(=O)n2Cc2ccco2)sc2c1CCCC2,0.27%,
Cc1ccccc1OCC(=O)Nc1ccc(N2CCN(C(=O)C(C)C)CC2)c(Cl)c1,-0.753%,

SMILES,"activity change, negative = inhibition",Potency
COC(=O)c1cc(NC(=O)CN2CCC(C(N)=O)(N3CCCCC3)CC2)cc(C(=O)OC)c1,-2.28%,
COC(=O)c1ccc(CN(c2ccccc2OC)S(=O)(=O)c2cccs2)o1,-0.914%,
Cc1n[nH]c(C)c1S(=O)(=O)N1CCCC(C(=O)NCC2COc3ccccc3O2)C1 (stereo not drawn),-1.37%,
O=c1c2c(nc3n1CCCCC3)sc1c(O)cccc12,0.259%,
CCN(CC)CCNC(=O)Cn1cnc2sc(C)c(S(=O)(=O)N3CCOCC3)c2c1=O,-0.894%,
COc1ccc2c(=O)cc(-c3ccccc3)oc2c1O,-2.2%,
CC(=O)c1nc(N2C(=O)C3CC=C(C)CC3C2=O)sc1C (stereo not drawn),0.509%,
CS(=O)(=O)c1ccc2nc(NC(=O)C3C4C=CC(C4)C3C(=O)O)sc2c1 (stereo not drawn),-1.62%,
Cc1cnc(CNc2cc(-c3c(C)noc3C)ncn2)cn1,-3.11%,
O=P(c1ccc2c(c1)OCCO2)(N1CCOCC1)N1CCOCC1,-1.91%,
COc1ccc(C2C3=C(CC(C)(C)CC3=O)Oc3ncn4nc(-c5cccnc5)nc4c32)cc1OC (stereo not drawn),-0.0734%,
CC1CCCCC1NC(=O)CSc1nnc(N)s1 (stereo not drawn),-1%,
OCc1n[nH]c(CO)n1,-3.47%,
Cc1cc(N=CC2=C(O)CCCC2=O)no1,0.2%,
COc1ccc(OC)c(CN2C(=O)CCC2(C)C(=O)NC2CCCCCC2)c1 (stereo not drawn),0.0804%,
O=C(CN1C(=O)CSc2ncccc21)N1CCOCC1,0.57%,
Cc1cn(COC/C=C/c2ccccc2)c(=O)[nH]c1=O,1.28%,
Cn1cnc2c1c(=O)n(Cc1c(Cl)cccc1Cl)c(=O)n2C,1.6%,
COc1cccc(CNC(=O)C2CCN(S(=O)(=O)c3cccc4cccnc34)CC2)c1,-0.134%,
C=CCSc1nc2c(c(=O)[nH]1)C(C(C)C)C(C#N)=C(N)O2 (stereo not drawn),-0.716%,
COc1ccccc1CNC(=O)C1CCN(S(C)(=O)=O)CC1,-0.664%,
CC(C)n1c(C(O)c2ccccc2)nc2ccccc21 (stereo not drawn),-0.718%,
Cn1nc(-c2ccc(N3CCOCC3)c(NC(=O)c3ccccc3)c2)c2ccccc2c1=O,3.23%,
CCn1ncc(Br)c1C(=O)Nc1cc(C)ccc1F,-0.796%,
COc1ccc(NC(=O)CSc2nnc(-c3cccs3)n2Cc2ccco2)cc1OC,-1.04%,
Cn1c(N)c(C(=O)COC(=O)c2cc(C(F)(F)F)nc3c(C(F)(F)F)cccc23)c(=O)n(C)c1=O,-3.55%,

SMILES,"activity change, negative = inhibition",Potency
COc1ncc2nc(-c3ccc(Cl)cc3)c(=O)n(-c3ccccc3)c2n1,-0.967%,
COC(=O)[C@@H]1C[C@@]2(O)[C@H](O)[C@H](O)[C@H](O)C[C@H]2N1CC1CCCCC1,-2.7%,
O=C(c1cnccn1)N1CCC2(CCN(Cc3cc(C(F)(F)F)cc(C(F)(F)F)c3)CC2)CC1,0.461%,
S=c1[nH]nc(SCc2ccccc2Cl)c2[nH]cnc12,-0.607% [at 15.4 µM],
CCN(CC)S(=O)(=O)c1ccc2nc(CSc3nnnn3-c3ccc(O)cc3)[nH]c2c1,0.906%,
CCOC(=O)c1cc2n(c1N)-c1ccccc1C2=O,,15.8 µM (active)
FC(F)(F)c1cc(-c2cccs2)nc(NCc2ccco2)n1,-4.7%,
O=c1c(O)c(-c2ccc(O)cc2)oc2ccccc12,-3.22% [at 3.08 µM],
COc1ccc(-n2c(SCC(=O)OC(C)C)nnc2-c2ccccn2)cc1,-0.81%,
O=C(CN1CCN(C(=O)c2ccco2)CC1)Nc1ccc(Cl)c(C(F)(F)F)c1,2.17%,
CC(=O)NC1CC2CCCC(C1)N2CC(=O)Nc1ccccc1 (stereo not drawn),5.73%,
Cc1occc1C(=O)Nc1cccc(Cn2cccn2)c1,0.791%,
CC(C)NC(=O)N1CC[C@@]2(CCCN(C(=O)c3cccc(F)c3)C2)C1,-3.78%,
COc1ccccc1-c1nc(NCc2cccs2)c2ccccc2n1,0.498%,
CCCOc1ccc(C2C(C(=O)c3ccc(C)o3)=C(O)C(=O)N2CCCn2ccnc2)cc1 (stereo not drawn),-3.82%,
CCCc1nc2ccccc2c(=O)n1/N=C/c1ccc(O)c(O)c1,0.0898%,
CCSc1ncnc2c(C#N)c3n(c12)CCCCC3,4.45%,
CCc1nc(Nc2ccc3nccnc3c2)c2oc3ccccc3c2n1,4.22%,
O=C(O)C1CCN1C1CCCCC1 (stereo not drawn),-0.829%,
O=C(Nc1ccc(S(=O)(=O)N2CCCC2)cc1Cl)C1=COCCO1,0.643%,
Cn1cccc1C(=O)N1CCC[C@@]2(CCN(Cc3nccs3)C2)C1,-1.08%,
Cc1sc2c(c1C)c(=O)n(-c1ccccc1)c1nncn21,-0.541%,
CCC/C(O)=C1\C(=O)CC(C)(C)CC1=Nc1ccccc1OC,-1.06%,
Cc1c(S(=O)(=O)O)oc2c1C(=O)C(=O)c1c-2ccc2c1CCCC2(C)C,,31.6 µM (active)
COC(=O)[C@@H]1C[C@@]2(O)[C@@H](O)[C@@H](O)[C@@H](O)C[C@H]2N1Cc1ccc(C)s1,-3.88%,
O=[n+]1c2c(n([O-])c3cc(Br)ccc31)CCC2,-1.52%,

SMILES,"activity change, negative = inhibition",Potency
Cc1ccc(S(=O)(=O)c2c(N)n(C)c3nc4ccccc4nc23)cc1,3.01%,
N#CCC(=O)NC(=O)NCC1CC1,-1.78%,
COc1cc(-c2nc(S(=O)(=O)c3ccc(Cl)cc3)c(N(C)C)o2)cc(OC)c1OC,-2.4%,
COc1cc2c(cc1O)C(SC)=NC(C)(C)C2,-1.19%,
Cc1ccc(N(C(=O)CC2NC(=O)NC2=O)C2(C(=O)NC3CCCC3)CCCCC2)cc1 (stereo not drawn),-3.02%,
Cc1c(S(=O)(=O)O)ccc(N=Nc2c(O)c(C(=O)O)cc3ccccc23)c1Cl,-3.5% [at 15.4 µM],
CCOc1ccccc1N(CC(=O)NC1CCCCC1)C(=O)CCCC(=O)Nc1ccccn1,-1.87%,
CSCCC1NC2(C(=O)Nc3ccc(Cl)cc32)[C@@H]2C(=O)N(C3CCCC3)C(=O)[C@H]12 (stereo partly drawn),-0.643%,
Cc1ccc(C(c2nnnn2CS(=O)(=O)c2ccc(C)cc2)N2CCC(C(N)=O)CC2)cc1 (stereo not drawn),-1.57%,
Cc1ccc(C(=O)Nc2ccccc2C(=O)NC2CCCCC2)cc1S(=O)(=O)N1CCOCC1,1.27%,
CCc1c(C)nc2cc(-c3cccs3)[nH]n2c1=O,2.29%,
CCOc1ccc(NC(=O)Nc2cc(C)ccc2OC)cc1,-0.177%,
Cn1c(SCC(=O)Nc2cccc(NC(=O)c3cccs3)c2)nnc1-c1ccncc1,-1.53%,
O=C(NCc1ccc(Cl)cc1)c1cc2c(nc3sccn32)s1,-0.656%,
COCc1nc2ccccc2n1Cc1ccccc1Br,-0.882%,
COc1ccc(Cl)cc1S(=O)(=O)N1CCN(CC(=O)C(C)(C)C)CC1,-0.719%,
CCNC(=O)CN(c1ccc(C)cc1)S(=O)(=O)c1ccc(SC)cc1,-0.138%,
COC(=O)Nc1ccc(S(=O)(=O)N(C)CC(F)(F)C(F)F)cc1,2.58%,
Cc1ccc(C)c(NC(=O)C2CC(=O)N(C(C)C)C2)c1 (stereo not drawn),-0.457%,
CCNc1nc(NCC)nc(N(C)n2cnnc2)n1,-1.9%,
Cc1cc(/C=N/n2cnnc2)c(C)n1-c1cccc(C(=O)O)c1,-0.794%,
O=C1NC(c2ccncc2)Nc2sc3c(c21)CCCC3 (stereo not drawn),1.19%,
CC(C)C[C@H](NC(=O)NCCc1ccc(Cl)cc1)C(=O)O,0.662%,
COC(=O)[C@@H]1C[C@@]2(O)[C@H](O)[C@H](O)[C@H](O)C[C@H]2N1Cc1ccc(C(C)(C)C)cc1,-2.44%,
COc1ccc(-c2nnco2)cc1OC,-1.75%,

# From PubChem BioAssay AID875 (National Center for Advancing Translational Sciences (NCATS), 2007)
